The supplement of paper PMC13380429

Columns and labels:
[1] = system: Vero E6 infected with SARS-CoV-2; experiment: morphology score (similarity to uninfected cells); higher = more like uninfected cells; settings: 24 h
[2] = system: Vero E6 infected with SARS-CoV-2; experiment: SARS-CoV-2 infection rate relative to infected DMSO; higher = more infection, active = 60 or less; settings: 24 h

Row | Compound | morphology score [1] | SARS-CoV-2 infection rate [2]
1 | Cc1c(C)c2c(c(C)c1O)CCC(C)(C)O2 (10 µM) | -0.0795 | 116% (inactive)
2 | c1ccc(NCc2ccc(CNc3ccccn3)cc2)nc1 (10 µM) | -0.0443 | 102% (inactive)
3 | CC(C)C(=O)Oc1ccc(CO)cc1[C@H](CCN(C(C)C)C(C)C)c1ccccc1 [fesoterodine] (10 µM) | 0.096 | 108% (inactive)
4 | O=c1[nH]c2ccc(Cl)cc2c(N[C@@H]2CN3CCC2CC3)c1-c1nc2ccccc2[nH]1 (10 µM) | -0.162 | 110% (inactive)
5 | CSc1ccc(OCc2ncc([N+](=O)[O-])n2C)cc1 [fexinidazole] (10 µM) | -0.0351 | 114% (inactive)
6 | COc1cc(NS(C)(=O)=O)ccc1Nc1c2ccccc2nc2ccccc12 [amsacrine] (10 µM) | -0.0803 | 108% (inactive)
7 | COc1ccc(S(=O)(=O)Nc2cc(Cl)cc(Cl)c2OC)cc1N1CCNCC1 (10 µM) | 0.132 | 97.5% (inactive)
8 | C/C(=N\NC(=S)N1CCC1)c1ccccn1 (0.833333 µM) | 0.0268 | 114% (inactive)
9 | Cc1cc(N2CCOCC2)ccc1Nc1nc(NC2CCCCC2)c2nc[nH]c2n1 (10 µM) | -0.0587 | 90.5% (inactive)
10 | C[C@@H]1CN(c2c(F)c(F)c3c(=O)c(C(=O)O)cn(C4CC4)c3c2F)C[C@H](C)N1 [orbifloxacin] (10 µM) | 0.149 | 96.5% (inactive)
11 | CC1(C)OC[C@@H](COC(=O)CCc2ccc(OC[C@@H](O)CNCCNC(=O)N3CCOCC3)cc2)O1 [landiolol] (10 µM) | -0.108 | 113% (inactive)
12 | Cc1c(O)c(=O)n(-c2ccccc2)n1C [4-hydroxy-phenazone] (10 µM) | -0.0731 | 116% (inactive)
13 | Clc1cccc2c1CN(C1=NCCN1)C2 (10 µM) | 0.132 | 93.5% (inactive)
14 | COc1ccc(CCc2nc3cc(-c4c(C)noc4C)ccc3n2C[C@H](C)N2CCOCC2)cc1Cl (0.833333 µM) | -0.0905 | 113% (inactive)
15 | CCC(=O)NCC[C@@H]1CCc2ccc3c(c21)CCO3 [ramelteon] (10 µM) | 0.00565 | 114% (inactive)
16 | C[C@]12CC[C@@H]3c4ccc(O)cc4CC[C@H]3[C@@H]1C[C@@H](O)[C@@H]2O [estriol] (10 µM) | -0.0117 | 108% (inactive)
17 | Clc1ccccc1C(c1ccccc1)(c1ccccc1)n1ccnc1 [clotrimazole] (10 µM) | 0.254 | 78.5% (inactive)
18 | C1CCC2(CC1)CCNCC2 [4,4-pentamethylenepiperidine] (10 µM) | -0.0731 | 104% (inactive)
19 | CC[n+]1c(-c2ccccc2)c2cc(N)ccc2c2ccc(N)cc21 [homidium] (10 µM) | 0.276 | 99.5% (inactive)
20 | O=C(O)c1ccc(-n2nc(-c3ccccc3O)nc2-c2ccccc2O)cc1 [deferasirox] (0.833333 µM) | 0.0304 | 114% (inactive)
21 | N[C@@H](C(=O)O)c1ccc(C(=O)O)c(C(=O)O)c1 (racemic) (10 µM) | 0.105 | 98.2% (inactive)
22 | C[C@H](NC[C@H](O)CP(=O)(O)Cc1ccccc1)c1ccc(Cl)c(Cl)c1 (10 µM) | 0.127 | 106% (inactive)
23 | COc1cc2c(cc1Cc1cccc(Cl)c1F)c(=O)c(C(=O)O)cn2[C@H](CO)C(C)C [elvitegravir] (10 µM) | 0.0588 | 107% (inactive)
24 | Cc1cccc(-c2[nH]c(CNc3ccccc3F)nc2-c2ccc3ncnn3c2)n1 (10 µM) | 0.295 | 109% (inactive)
25 | O=C(O)CNC(=O)C(CS)Cc1ccccc1 (stereo not given) [thiorphan] (10 µM) | 0.106 | 98.5% (inactive)
26 | O=C(Nc1ccccc1Br)N[C@@H]1CCN(c2ccc(C(F)(F)F)cn2)C1 (10 µM) | 0.0714 | 94.5% (inactive)
27 | O=C1[C@H](Cc2ccc(O)cc2)N2C(=O)CCN(C(=O)NCc3ccccc3)[C@H]2CN1Cc1cccc2ccccc12 (10 µM) | 0.0761 | 93% (inactive)
28 | C[C@H](N)C(=O)N[C@@]1(C(=O)O)C[C@@H](Sc2nnc[nH]2)[C@H]2[C@H](C(=O)O)[C@H]21 (10 µM) | -0.0396 | 114% (inactive)
29 | CCCC(=O)O [sodium-butyrate] (10 µM) | 0.0558 | 110% (inactive)
30 | NC(=O)CN1CC(O)CC1=O (stereo not given) [oxiracetam] (10 µM) | -0.00498 | 107% (inactive)
